Screens: PubChem, several laboratories
ERa SRC1 inh: ERα–SRC-1 coactivator interaction inhibitors, primary screen, biochemical, TR-FRET, ERα LBD, estradiol-bound. Estrogen receptor (Homo sapiens), P03372. inhibition, % at 25.6 µM. actives 1.7% (n = 86,000). TR-FRET ER-alpha LBD / SRC-1 peptide. AID 629, 2007; in the data active means inhibition above about 50%;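 further: 0% = receptor plus peptide control and 100% = peptide only without receptor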
MRP resist rev: reversal of MRP1-mediated doxorubicin resistance, primary screen, H69AR cells, doxorubicin co-treatment; H69AR cells + 2 uM doxorubicin, CellTiter-Glo, 72 h; differential viability (reversal), % at 10 µM; actives 0.04% (n = 85,000); AID 602, 2007;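 active means viability drop by adding the cancer drug above about 55%, with treated viability meeting a 40% cutoff, limit read from the data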;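 further: viability without doxorubicin minus viability with 2 µM doxorubicin for each compound; larger differential means the compound sensitizes cells more to doxorubicin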
Smad3 inh: Smad3/FoxH1 peptide binding inhibitors, primary screen, biochemical, TR-FRET; inhibition, % at 25 µM; TR-FRET Smad3/Dy647-FoxH1 peptide binding, europium anti-His; actives 0.29% (n = 88,000); Mothers against decapentaplegic homolog 3 (Homo sapiens), P84022;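 active means compounds that reduce the energy-transfer binding signal between the protein and its labelled peptide by more than half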;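 further: 0% = Smad3 plus labelled peptide maximal FRET and 100% = peptide-only background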
Target sequence (P84022 whole entry, looked up): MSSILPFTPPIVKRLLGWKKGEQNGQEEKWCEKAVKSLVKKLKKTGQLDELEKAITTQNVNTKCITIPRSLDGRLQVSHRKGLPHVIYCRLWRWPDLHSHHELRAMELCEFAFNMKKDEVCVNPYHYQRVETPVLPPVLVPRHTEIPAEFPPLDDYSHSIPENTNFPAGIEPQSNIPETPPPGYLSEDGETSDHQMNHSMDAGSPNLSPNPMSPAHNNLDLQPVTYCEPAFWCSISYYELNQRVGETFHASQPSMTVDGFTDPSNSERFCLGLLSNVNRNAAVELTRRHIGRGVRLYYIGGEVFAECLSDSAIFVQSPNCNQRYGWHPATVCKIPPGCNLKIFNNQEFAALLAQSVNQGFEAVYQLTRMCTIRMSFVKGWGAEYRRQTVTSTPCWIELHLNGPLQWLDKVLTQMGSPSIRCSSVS
ERa coact pot: enhancers of ERα–SRC-1 coactivator binding, primary screen, biochemical, TR-FRET, ERα LBD, low estradiol; Estrogen receptor (Homo sapiens), P03372; TR-FRET ERalpha-LBD/SRC-Cy5 coactivator binding, 2 h; 100 = basal binding, no effect; actives 1.3% (n = 86,000); coactivator binding (% of control), % at 25.6 µM; in the data active means activity above about 200%;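 further: binding measured in presence of low estradiol as agonist stimulus; 0% = peptide alone without receptor and 100% = receptor with peptide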
MRP-1 activ: H69AR viability gain despite doxorubicin, primary screen, MRP-1 activator project, H69AR cells, CellTiter-Glo | viability rescue | viability increase, % at 10 µM | actives 0.61% (n = 140,000);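 active means viability gain under doxorubicin at or above a set limit, the compound median plus 3 SD, cut at about 4.7% in these data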;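 further: MRP-1 overexpressing cells given doxorubicin 25 µM after compound pretreatment; 18-22 h compound pretreatment then 72 h with doxorubicin before readout; 0% = doxorubicin-only wells and 100% = vehicle-treated cells without doxorubicin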
ERb coact inh: inhibitors of ERβ-SRC1 coactivator interaction, primary screen, biochemical, TR-FRET, ERβ LBD, SRC-1 peptide | actives 1.3% (n = 86,000) | TR-FRET ER-beta LBD / SRC1-Cy5 peptide binding; receptor agonist-loaded with 1 µM estradiol | inhibition, % at 25.6 µM | Estrogen receptor beta (Homo sapiens), Q92731 | AID 633, 2007;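 active means compounds whose percent inhibition of the receptor-coactivator binding signal exceeds about 50% in the single-dose screen, limit read from the data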;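 further: 0% = receptor plus peptide wells without compound and 100% = peptide-only wells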
* hit, by the source's call; . = no result given; [ ] = remark or other dose. Only some compounds are listed: those with a hit (about 2.8% of all), similar ones and a draw of the others.

SMILES | ERa SRC1 inh | MRP resist rev | Smad3 inh | ERa coact pot | MRP-1 activ | ERb coact inh
CCS(=O)(=O)N1Cc2ccccc2CC1C(=O)Nc1nnc(SCc2ccc(C#N)cc2)s1 (stereo not given) | . | . | . | . | -3 | .
Cc1ccc(CCN2CC(C(=O)NCCN3CCCCCC3)CC2=O)cc1 (stereo not given) | 35 | 0 | -5 | 118 | 0 | 13
Cc1ccc(-c2csc3ncnc(OCC(=O)NC(=O)NCc4ccco4)c23)cc1 | 56*[fluorescence artefact?] | -25 | 10 | 68 | -1 | 38
Cc1ccc(SCN2CCCCC2)cc1 (tested in a mixture with another compound) | . | . | 38 | . | . | .
CCCCCCNC(=O)c1cc(-c2ccco2)nc2ccccc12 | 85*[fluorescence artefact?] | -14 | 6 | 70 | -4 | 75*
COc1ccc(-n2c(SCC(=O)Nc3cc(C)on3)nc3c(c2=O)SCC3)cc1 | -11 | 3 | 12 | 109 | -1 | -1
CC1=NN(c2cccc(C(=O)O)c2)C(=O)/C1=C\C=C\c1ccco1 | 83*[fluorescence artefact?] | -13 | 40 | 15 | -4 | 89*[fluorescence artefact?]
O=C(Nc1ncc(Cc2ccccc2Cl)s1)c1ccc(-c2cccc([N+](=O)[O-])c2)o1 | . | . | . | . | 5.2* | .
O=C(CSc1nnc(-c2ccccc2O)o1)N1CCc2ccccc2C1 | 23 | -11 | 2 | 239*[fluorescence artefact?] | -5 | 27
CCOC(=O)CCC(NC(=O)c1ccc(NCN2C(=O)CCC2=O)cc1)C(=O)OCC (stereo not given) | 29 | 5 | 0 | 61 | -1 | 54*
CSc1nc2ccccc2n1Cc1cccc([N+](=O)[O-])c1 | . | . | . | . | -2 | .
Cn1c(SCC(=O)Nc2sc3c(c2C#N)CCC3)nnc1C1COc2ccccc2O1 (stereo not given) | 66*[fluorescence artefact?] | 6 | -5 | 69 | 0 | 41
O=C(N/N=C/C(Br)=C\c1ccccc1)c1ccc2nc[nH]c2c1 | . | . | . | . | -6 | .
Cc1ccc(Cn2c(SCC(=O)Nc3cccc(C)n3)nc3c2c(=O)n(C)c(=O)n3C)cc1 | 4 | -6 | 24 | 165 | . | 8
c1ccc(SC(Sc2ccccc2)c2ccc3c(c2)OCO3)cc1 | . | . | -6 | . | . | .
Cc1cc2cc(CNC(=O)c3ccc(S(=O)(=O)N4CCCC4)cc3)ccc2n1C | 21 | -3 | 17 | 293*[fluorescence artefact?] | 3 | 32
Cc1cc(C(=O)CN2C(=O)NC3(CCCc4sccc43)C2=O)c(C)n1-c1ccccc1 (stereo not given) | . | . | . | . | 4.8* | .
COc1ccccc1/C=c1\sc2nc(-c3ccco3)nn2c1=O | 74* | -13 | 7 | 107 | -2 | 67*[fluorescence artefact?]
O=C(NCCc1ccc2c(c1)OCCO2)c1cc(F)cc(F)c1 | . | . | . | . | 4.7* | .
O=C1[C@H]2[C@@H]3c4ccccc4[C@H]([C@H]2C(=O)N1c1ccc(OCc2ccccc2)cc1)[n+]1ccccc13 | . | . | 0 | . | . | .
CCc1ccc(CNC(=O)c2cc3c(C)nc4ccccc4c3o2)cc1 | 15 | -6 | -18 | 64 | 2 | 60*[fluorescence artefact?]
COc1ccc(CNC(=O)c2ccc(NC(=O)C3CCCO3)cc2)cc1 (stereo not given) | 10 | -10 | -1 | 103 | 0 | 1
O=C(Nc1ccc2c(c1)OCO2)Nc1ccc(Br)cn1 | 15 | -24 | 0 | 228* | 0 | 33
O=C(c1ccco1)N1CCN(c2ccc(Cl)cc2)CC1 | 6 | 7 | 2 | 121 | 1 | -4
CC(=O)/C(C#N)=C1\NC(=O)C(Cc2ccccc2Cl)S1 (stereo not given) | -4 | 3 | -6 | 120 | 1 | -1
SMILES | ERa SRC1 inh | MRP resist rev | Smad3 inh | ERa coact pot | MRP-1 activ | ERb coact inh
CC1(C)CC(=O)c2c(oc3cc(O)c(O)cc23)C1 | 27 | -30 | 7 | 71 | -3 | 58*[fluorescence artefact?]
O=c1c[n+](CC[n+]2cc(=O)o[nH]2)[nH]o1 | . | . | -5 | . | . | .
CCCSc1nc2c(cnn2-c2ccc(C)cc2)c(=O)[nH]1 | 6 | -6 | 17 | 298*[fluorescence artefact?] | -6 | 37
Cc1ccc(C(=O)NCCSC2CCCCC2)cc1S(=O)(=O)Nc1ccccc1 | . | . | . | . | -4 | .
CC1=CC(C)(C)Nc2ccc(CSc3ccccc3)cc21 | . | . | 1 | . | . | .
Cc1cc2oc(=O)cc(CN3CCCc4ccccc43)c2cc1C | 6 | 13 | 5 | 231*[fluorescence artefact?] | -3 | 8
Cc1cc(Cc2cc(C)c(N)cc2N)c(N)cc1N | . | . | 102* | . | . | .
O=C(CS(=O)(=O)c1cn(Cc2ccc(Cl)cc2)c2ccccc12)N1CCCC1 | 12 | -3 | -8 | 86 | -1 | 51*[fluorescence artefact?]
Cc1ccc(-c2nnc3sc(-c4ccc5c(c4)OCCO5)nn23)cc1 | 15 | -8 | 27 | 303* | . | 16
CC(C)(C)c1ccc(-c2nnc3sc(-c4ccncc4)nn23)cc1 | . | . | . | . | -2 | .
c1ccc(OCCSc2nc3ccccc3[nH]2)cc1 | 23 | 27 | -10 | 119 | 5.3* | -4
CCOC(=O)c1c(C)[nH]c(C(=O)COC(=O)C2(C)CC2(Cl)Cl)c1C (stereo not given) | 6 | 17 | 1 | 132 | -1 | -3
Cc1ccc(-c2nnc(SCC(=O)Nc3sc(C)c(C)c3C#N)n2C)cc1 | 3 | 4 | 16 | 248*[fluorescence artefact?] | -4 | 11
CNC(=O)c1c(NC(=O)c2nc3ccccc3s2)sc2c1CCC2 | 72*[fluorescence artefact?] | -4 | 4 | 61 | -3 | 53*
Cc1nc(SCC(=O)NCc2ccco2)c2c(C)c(C)sc2n1 | 2 | 8 | -11 | 89 | -1 | 2
Cc1noc(C)c1COC(=O)c1ccc(-c2nc3ccccc3s2)s1 | 61*[fluorescence artefact?] | -2 | 15 | 152 | 0 | 42
Cc1cccc(-n2ncc3c(N4CC(C)CC(C)C4)ncnc32)c1 (stereo not given) | -5 | -6 | 7 | 112 | 5.3* | -10
Nc1ccc2nc(-c3cccs3)[nH]c2c1 | 43 | -23 | 10 | 72 | -5 | 56*[fluorescence artefact?]
CC(=O)Nc1cc(C(C)(C)C)c(O)c(C(C)(C)C)c1 | 0 | -6 | -1 | 102 | 1 | -1
C=CCn1c(SCC(=O)Nc2sccc2C(N)=O)nc2ccccc2c1=O | 28 | -37 | 10 | 75 | -3 | 23
O=C(CN1C(=O)/C(=C/c2ccccc2)SC1=S)Nc1ncc(Cc2ccccc2)s1 | . | . | . | . | 5.3* | .
O=C(O)c1ccc(/C=N/N=C2c3ccccc3-c3ccccc32)cc1 | . | . | 11 | . | . | .
O=C1c2ccccc2-c2onc3c(Oc4ccccc4)cc(O)c1c23 | 74*[fluorescence artefact?] | -21 | 4 | 16 | -3 | 71*[fluorescence artefact?]
Cc1ccc2c(c1)C1NC(=S)NC(C)(O2)C1C(=O)Nc1ccc(Cl)cc1 (stereo not given) | . | . | . | . | -4 | .
CCOC(=O)C1CCCN(C(=O)c2ccc(CS(=O)(=O)c3ccc(C)cc3)o2)C1 (stereo not given) | 36 | 8 | 12 | 66 | -1 | 55*
